# TDP1 cell noCPT – qHTS for Inhibitors of human tyrosyl-DNA phosphodiesterase 1 (TDP1): qHTS in cells in absence of CPT; DT40 Tdp1-/- hTDP1 cells, no CPT, ATP luminescence, 48 h; Potency, µM (highest dose often 46.2 µM), for inactives: at the top dose activity change, negative = growth inhibition, most hits filed as inhibitors; 15% of 420,000 active; AID 686978, 2013; note: potency is the fitted concentration of half-maximal effect; nearly all actives have a fitted effect of over 55% in size
#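 DT40 Tdp1-/-;hTDP1 cells, no CPT (DMSO vehicle only), 400 cells/well; compounds pin-transferred; ≥48 hr, 37 °C; CellTiter-Glo 30 min RT dark, luminescence read.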
# TDP1 cell CPT – qHTS for Inhibitors of human tyrosyl-DNA phosphodiesterase 1 (TDP1): qHTS in cells in presence of CPT. Potency, µM (highest dose often 46.2 µM), for the others: top-dose activity change, negative = growth inhibition, actives largely listed as inhibitors. chicken DT40 Tdp1-/-;hTDP1 cells + 20 nM CPT, ATP luminescence, 48 h. 12% of 420,000 active; note: potency is the fitted concentration of half-maximal effect; nearly all actives have a fitted effect of over 55% in size
#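 Chicken DT40 Tdp1-/- cells stably complemented with human TDP1 were seeded at 400 cells/well in medium containing 20 nM camptothecin, exposed to pin-transferred compounds, and grown at 37 °C for at least 48 hr. Viability was read as ATP luminescence.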
# HT1080-NT tox – qHTS for induction of synthetic lethality in tumor cells producing 2HG: qHTS for the HT-1080-NT fibrosarcoma cell line; 1.6% of 360,000 active; Potency, µM (highest dose often 46.1 µM), without a hit: at the highest dose activity, negative = less viability, most hits filed as cytotoxic; HT-1080-NT fibrosarcoma viability, CellTiter-Glo ATP luminescence, 48 h;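 note: NT is the 2HG producing partner of a matched IDH1 knockdown line; potency is the fitted concentration of half-maximal effect; 0% = DMSO-treated cells and -100% = media-only wells without cells; nearly all actives have a fitted effect of over 55% in size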
#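 Viability of the 2HG-overproducing fibrosarcoma line after 48 hours of compound exposure at 37 degrees C was determined by luminescence with CellTiter-Glo, and concentration-effect curves were then fitted and categorized.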
# IL-1B inflam inh – qHTS for Inhibitors of Inflammasome Signaling: IL-1-beta AlphaLISA Primary Screen; 4.7% of 360,000 active; activity change, % at 57.5 µM; THP-1 LPS/ATP IL-1B secretion, AlphaLISA, 16 h; hits give low values; in the data active = activity change below about -50%; inconclusive = mostly about -30% to -49%
#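 Secreted IL-1B measured by AlphaLISA bead assay after 16 h compound exposure of THP-1 cells; compounds (final up to 57.5 uM) added 1 h before LPS (250 ng/mL) and ATP (1.25 mM) stimulation; lower signal means less secretion.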
# uPA surface inh – qHTS for Inhibitors of Cell Surface uPA Generation | cell surface uPA generation assay, qHTS | Potency, µM (series often up to 38.3 µM), for the others: at the top dose activity change, negative = inhibition, most hits filed as inhibitors | 0.31% of 330,000 active; active = well fitted inhibition curve with a large enough effect; inconclusive = small, poorly fitted or top-dose-only effect; inactive = no such curve, though single readings can be large or run the other way; tested in mouse RAW 264.7 cells; note: potency is the fitted concentration of half-maximal effect; nearly all actives have a fitted effect of over 55% in size
# HT1080 IDH1KD tx – qHTS for induction of synthetic lethality in tumor cells producing 2HG: qHTS for the HT-1080-IDH1KD cell line; HT-1080 IDH1 knockdown viability, ATP luminescence, 48 h; Potency, µM (titrated, usually from 46.1 µM), inactives show top-dose activity, negative = toxicity, hits mostly cytotoxic; 2% of 360,000 active;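 note: potency is the fitted concentration of half-maximal effect; 0% = DMSO wells and -100% = cell-free medium wells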
#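 Viability of IDH1-knockdown HT-1080 fibrosarcoma cells was assessed by CellTiter-Glo after 48 h at 37 °C with titrated compound; concentration-effect curves were classified by fit quality and response size.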
# * hit, by the source's call; ? = inconclusive; . = no result shown. Only some compounds are listed: those with a hit (about 19% of all), similar ones and a draw of the others. Unless noted, calls come from the whole dose curve; as a rule, active = well fitted curve in the direction sought with a large enough effect; inconclusive = small, poorly fitted or top-dose-only effect, or another doubt; inactive = no such curve, though single readings can be large; an effect the other way counts as inactive or inconclusive. Unless noted, % is set by controls: 0 for no effect and ±100 for the full control effect.
SMILES,TDP1 cell noCPT,TDP1 cell CPT,HT1080-NT tox,IL-1B inflam inh,uPA surface inh,HT1080 IDH1KD tx
Cn1cc(CN2CCC(n3nccc3NC(=O)c3ccccc3Cl)CC2)c2ccccc21,?,-78%,?,-82*,9%,?
COc1ccc(-c2cn3cc(Br)cnc3n2)cc1,?,26µM*,-1%,-8,-9%,-3%
CN(C)c1ccc(-n2cccc2/C=C/[N+](=O)[O-])cc1,4.1µM*,16µM*,6.5µM*,-101*,-20%,6.5µM*
O=C(CSc1nnc(-c2cccs2)n1-c1ccccc1)N1CCCc2ccccc21,16µM*,?,-31%,?,.,?
CC(C)Nc1nc(NC(C)C)nc(SCC(N)=O)n1,-12%,2%,-1%,17,-11%,4%
COc1ccc(NC(=O)Nc2ccc(F)cc2F)cc1,5.8µM*,9.2µM*,16%,-22,-4%,18%
O=c1c2ccccc2nc2n1CCN2Cc1ccc(Cl)cc1,?,18µM*,?,-78*,-12%,-23%
CCN(Cc1ccccc1)C1CCN(Cc2ccc(SC)cc2)CC1,?,?,-30%,-72*,-8%,-2%
CCn1c(CNC(=O)c2ccc(OC)cc2)nnc1SCC(=O)Nc1cccc(C)c1C,-30%,-2%,.,.,.,.
COc1ccc(NC(=O)C#Cc2ccccc2)cc1,10µM*,21µM*,?,.,-12%,?
COc1ccc(C)cc1NC(=O)c1c2c(nc3ccccc13)C(=O)N(C1CCCCC1)C2,3.7µM*,16µM*,.,.,.,.
COc1ccc(/C=C/C(=O)Nc2ccc3nc4n(c(=O)c3c2)CCCC4)cc1OC,-1%,-8%,?,3,4%,?
CC(C)Cc1ccc(CN2CCCC(NC(=O)CCn3cnnn3)C2)cc1 (configuration not stated),?,?,-6%,-60*,0%,-2%
CCCNC(=O)C1(C)CCCN(Cc2cc(-c3ccccc3)n(C)n2)C1 (configuration not stated),?,16µM*,17%,-25,.,7%
CC(C)(C)N1C(=O)c2ccccc2NC(=O)C1C(=O)NCCOc1ccccc1 (configuration not stated),?,-5%,9%,18,.,29%
CN1CCN(c2ncnc3c2ncn3[C@H]2CN(Cc3ccc(C(=O)O)cc3)C[C@@H](CO)O2)CC1,1%,1%,26%,-1,.,2%
COc1ccc(S(=O)(=O)N(CCCN2CCCC2=O)Cc2cc3cc(C)c(C)cc3[nH]c2=O)cc1,?,?,0%,-73*,-4%,5%
COc1ccc(N2CCN(C(=O)c3c(-c4ccccc4)noc3C)CC2)cc1,?,?,0%,0,7%,-3%
Cc1cc(C)n2nc(C(=O)NNC(=O)c3ccccc3)nc2n1,7%,26%,12%,4,17%,15%
CCCNC(=O)C1(C)CCCN(Cc2ccc(-c3ccccc3)o2)C1 (configuration not stated),21µM*,23µM*,-10%,-23,.,?
Nc1cc(N)cc(C(=O)c2ccccc2)c1,2%,-13%,-15%,0,.,3%
Cc1occc1-c1nnc(SCC(=O)NC2CCC(C)CC2)o1 (configuration not stated),?,-20%,1%,-11,-22%,9%
CC1(C)CC(=O)C(N=Nc2cccc([N+](=O)[O-])c2)=C(O)C1,-29%,-3%,-8%,0,-2%,-2%
NC(=O)c1cccc(-c2cc(Nc3ccc(OC(F)(F)F)cc3)ncn2)c1,15µM*,?,-3%,-15,27%,-3%
Cc1nc2ccc(C(=O)NCCc3c[nH]c4ccccc34)cn2c1N(C)C(=O)CCc1ccccc1,23µM*,23µM*,1%,-5,.,-18%
SMILES,TDP1 cell noCPT,TDP1 cell CPT,HT1080-NT tox,IL-1B inflam inh,uPA surface inh,HT1080 IDH1KD tx
COCCNC(=O)C1(C)CCCN(C(=O)c2cc(OC)c(OC)c(OC)c2)C1 (configuration not stated),17%,-3%,9%,18,.,20%
CCC(C)NC(=O)Cn1cccc1C(=O)c1ccccc1 (configuration not stated),-18%,-4%,9%,9,-6%,6%
CCN(CC)S(=O)(=O)c1ccc(NC(=O)COC(=O)CNS(=O)(=O)/C=C/c2ccccc2)cc1,?,-10%,-1%,-8,2%,0%
O=C(NCC(F)(F)F)[C@H]1O[C@@H](n2ccc(=O)[nH]c2=O)[C@H](O)[C@@H]1O,-2%,-11%,20%,-5,.,-4%
CC(Nc1ccc(-c2nc(-c3ccccn3)no2)cc1[N+](=O)[O-])c1ccccc1 (configuration not stated),-21%,-26%,.,.,.,.
COc1cc(OC)c2c(OC)c(-c3ccc4c(c3)OCO4)c(=O)oc2c1,-25%,-5%,.,.,.,.
C=CCn1c(SCC(=O)NCc2ccco2)nnc1-c1ccc2ccccc2n1,18µM*,?,-5%,0,-4%,-11%
CCc1cccc(NC(=O)c2ccc(Br)o2)c1,-19%,-14%,12%,?,12%,-1%
CC(C)CC(=O)N1CCN(C(=O)c2ccc(-c3ccccc3)cc2)CC1,23µM*,?,-1%,10,-13%,-9%
Cc1c(N2C(=O)/C(=C3/C(=O)N(C)c4ccccc43)SC2=S)c(=O)n(-c2ccccc2)n1C,?,?,5%,11,.,-19%
Cc1ccc(-n2c(SCC(=O)N3CCCc4ccccc43)nnc2-c2cccnc2)c(C)c1,23µM*,?,6%,20,1%,0%
CCC(=O)N(C)C[C@@H]1Oc2ncc(Br)cc2C(=O)N([C@@H](C)CO)C[C@H]1C,-18%,6%,?,4,.,11%
CCC(C)NC(=O)c1cc2c(=O)n(CC)c3ccccc3c2s1 (configuration not stated),?,?,-2%,?,3%,-4%
Cc1cc(NC(=O)NCc2ccc3c(c2)CCN3C(=O)c2ccccc2)ccc1Br,16µM*,?,.,.,.,.
CC(=O)OCC1OC(n2cnc3c(Cl)nc(Cl)nc32)C(OC(C)=O)C1OC(C)=O (configuration not stated),21µM*,?,.,.,.,.
O=C(Nc1nc2cc3c(cc2s1)OCCO3)c1ccncc1,23µM*,?,-3%,-15,-10%,-16%
Oc1ccc(N=Cc2ccc(OCc3ccccc3)cc2)cc1,21µM*,21µM*,?,24,?,?
COc1cc(C(O)c2nc(-c3ccc(F)cc3OC)cs2)ccc1F (configuration not stated),?,?,?,-3,.,?
COc1cccc(CNC(=O)c2c(C)nn(-c3cccc(C)c3)c2-n2cccc2)c1,15µM*,?,.,.,.,.
Cc1cc(C)nc(NC(N)=NC2CCCCC2)n1,12µM*,15µM*,0%,-6,-5%,-27%
